Values joined by “and” are separate entries in the source; they are usually repeats but may differ in a detail not shown here. Identical values can stand only once. Records with an inconclusive call do not appear. A call without a number means that no potency is given here. The source holds several records for some structures; these can differ, active in one and inactive in another. Active and inactive are the calls of the source. The call rests on the fitted dose curve; in most records, active means well fitted curve in the direction sought with a large enough effect in the repeat runs; inconclusive means weak or mixed curves; inactive means no such curve, though single readings can be large; an effect the other way counts as inactive or inconclusive.

Sequence of Nuclear receptor subfamily 1 group I member 2 (Rattus norvegicus) (Q9R1A7 whole entry, looked up): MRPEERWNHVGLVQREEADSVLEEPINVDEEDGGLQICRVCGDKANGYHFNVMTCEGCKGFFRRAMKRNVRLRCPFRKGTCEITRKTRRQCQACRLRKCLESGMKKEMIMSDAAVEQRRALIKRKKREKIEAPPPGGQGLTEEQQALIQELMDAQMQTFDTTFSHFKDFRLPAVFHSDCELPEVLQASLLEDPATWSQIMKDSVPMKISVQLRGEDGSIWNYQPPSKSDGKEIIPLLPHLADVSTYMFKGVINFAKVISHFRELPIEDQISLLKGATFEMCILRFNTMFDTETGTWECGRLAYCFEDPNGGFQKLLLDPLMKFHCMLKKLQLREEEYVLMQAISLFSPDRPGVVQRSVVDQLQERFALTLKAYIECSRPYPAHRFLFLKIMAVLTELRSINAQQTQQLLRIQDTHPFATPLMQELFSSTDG
Sequence of Nuclear receptor subfamily 1 group I member 2 (Homo sapiens) (O75469 whole entry, looked up): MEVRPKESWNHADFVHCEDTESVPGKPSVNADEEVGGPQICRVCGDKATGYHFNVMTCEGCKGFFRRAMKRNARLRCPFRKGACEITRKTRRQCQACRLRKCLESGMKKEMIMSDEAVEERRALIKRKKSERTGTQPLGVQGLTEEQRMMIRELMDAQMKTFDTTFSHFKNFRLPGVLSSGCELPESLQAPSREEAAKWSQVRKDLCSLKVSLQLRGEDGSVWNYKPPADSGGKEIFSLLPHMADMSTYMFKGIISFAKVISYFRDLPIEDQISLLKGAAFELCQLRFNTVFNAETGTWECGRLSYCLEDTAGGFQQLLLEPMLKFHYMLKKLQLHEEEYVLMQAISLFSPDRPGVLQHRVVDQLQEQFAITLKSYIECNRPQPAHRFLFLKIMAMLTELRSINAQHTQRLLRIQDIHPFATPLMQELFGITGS

Tested on in one test: not listed separately
As to the kind of experiment: Caspase-3/7 induction in HepG2 cells by small molecules, qHTS cell viability counter screen (AID 1346981). Further: nearly all actives have a fitted effect of over 30% in size. Further: potency means the concentration at half of the fitted maximal effect. The note with it: CellTiter-Fluor fluorescence, 17 h; series mostly up to 92.4 µM. The gist of the method:
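Cell viability is measured as a cytotoxicity counter screen alongside the Caspase-Glo 3/7 readout in identical wells. Wild-type HepG2 cells are treated with test compounds for 16 hr at 37 C before CellTiter-Fluor addition and a 1-hr incubation.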
Turning to `CCOP(=S)(OCC)Oc1cnc2ccccc2n1`, the Potency result was “inactive”.

Consider `O=[N+]([O-])c1ccc([As](=O)(O)O)cc1`, for which the Potency entry is “inactive”. Regarding `CN(C)[C@@H]1C(=O)C(C(N)=O)=C(O)[C@@]2(O)C(=O)C3=C(O)c4c(O)cccc4[C@@](C)(O)[C@H]3C[C@@H]12`, the Potency entry was “inactive”. Same read-out and setting: then `OC(O)C(Cl)(Cl)Cl`, with “inactive”; and `Clc1ccc(Cl)cc1`, with 4.32 µM (active) and inactive.

The next test has as its target Nuclear receptor subfamily 1 group I member 2 (Homo sapiens) (UniProt O75469). Kind of test: Human pregnane X receptor (PXR) small molecule agonists, qHTS assay (AID 1346982). Further: nearly all actives have a fitted effect of over 35% in size. Further: potency means the concentration at half of the fitted maximal effect. As to conditions: PXR-Luc HepG2, CYP3A4 luciferase reporter, 24 h; series mostly up to 92.4 µM. An outline of the steps: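 Cells: HepG2 stably carrying PXR-Luc. Medium held 5% charcoal-stripped FBS. Compounds in DMSO added after 5 hr plating, incubated 24 hr, then luminescence quantified with ONE-Glo.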
For orientation: In qHTS, concentration-response curves come from the screen itself.
Take `Cc1ccc(N)cc1N`: the Potency entry was “inactive”.

Take `CC(C)C#N`: the Potency result is “inactive”. On the same count and under the same terms, then `CCN(CC)c1ccccc1`, with “inactive”.

For the compound `CC(Oc1ccc(Cl)cc1Cl)C(=O)O` (centres undefined), the Potency entry is “inactive”. Still for that read-out and setting: then `O=S(=O)(c1ccc(O)cc1)c1ccc(O)cc1`, with “inactive”; and `O=c1ccc(=O)[nH][nH]1`, with “inactive”.

`c1ccc2c(c1)oc1ccccc12`: the Potency result is “inactive”. The same measure, in the same setting: the entry for `Nc1ccccc1C(=O)O` is “inactive”. Take `O=[N+]([O-])c1ccccc1`: the Potency result was “inactive”. Still for that read-out and setting: then `C#CCN(C)[C@H](C)Cc1ccccc1`, with “inactive”; and `C=CC(N)=O`, with “inactive”. For the compound `Clc1ccccc1Cl`, the Potency entry is “inactive”. Same read-out and setting: the entry for `CC1OC(C)OC(C)O1` (centres undefined) is “inactive”; for `CCOC(=O)c1ccccc1C(=O)OCC` it is “inactive”. On the same count and under the same terms, the entry for `CC(=O)C=C(C)C` is “inactive”; for `Nc1ccc(Br)cc1` it is “inactive”. The same measure, in the same setting: then `O=C(NC(=O)c1c(F)cccc1F)Nc1cc(Cl)c(OC(F)(F)C(F)C(F)(F)F)cc1Cl` (centres undefined), with “inactive”; and `Oc1ccccc1Cl`, with “inactive”. As for `C[C@]12CC[C@H]3[C@@H](CC[C@@]45O[C@@H]4C(O)=C(C#N)C[C@]35C)[C@@H]1CC[C@@H]2O`, the Potency entry was “inactive”.

Consider `CCCCN(CC)C(=O)SCCC`, for which the Potency entry was “inactive”.

For `CC(C)=C[C@@H]1[C@@H](C(=O)OCc2coc(Cc3ccccc3)c2)C1(C)C`, the Potency was 13.7 µM (active). Turning to `O=C(O)c1ccccn1`, the Potency result is “inactive”. Still for that read-out and setting: the entry for `CC(C)(C)OOC(C)(C)C` is “inactive”. Regarding `C=C(C)CCl`, the Potency entry is “inactive”. Still for that read-out and setting: then `O=c1n(Cl)c(=O)n(Cl)c(=O)n1Cl`, with “inactive”. Same read-out and setting: the entry for `BrCCBr` is “inactive”; for `O=C1CCCN1` it is 69.3 µM (active) and inactive. On the same count and under the same terms, the entry for `c1ccc(-c2ccccc2)cc1` is “inactive”; for `O=NN1CCCCCCC1` it is “inactive”. As for `NCCc1ccc(O)cc1`, the Potency result is “inactive”. On the same count and under the same terms, then `CCOP(=S)(OCC)Oc1cnc2ccccc2n1`, with “inactive and 30.6 µM (active)”; and `O=[N+]([O-])c1ccc([As](=O)(O)O)cc1`, with “inactive”; and `CN(C)[C@@H]1C(=O)C(C(N)=O)=C(O)[C@@]2(O)C(=O)C3=C(O)c4c(O)cccc4[C@@](C)(O)[C@H]3C[C@@H]12`, with “inactive”. Still for that read-out and setting: the entry for `OC(O)C(Cl)(Cl)Cl` is “inactive”; for `Clc1ccc(Cl)cc1` it is 1.93 µM (active) and inactive.

The next test addresses Nuclear receptor subfamily 1 group I member 2 (Rattus norvegicus) (UniProt Q9R1A7). Kind of test: Rat pregnane X receptor (rPXR) activation by small molecules, qHTS assay (AID 1346983). Further: nearly all actives have a fitted effect of over 20% in size. As to conditions: rPXR luciferase reporter cells, One-Glo luminescence, 24 h; stronger effect = higher value. An outline of the steps: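 Luminescent readout (One-Glo luciferase, 30 min room temperature) followed 24 hr compound treatment at 37 C of rPXR cells plated 2,000 per well and preincubated 5hr; qHTS format with compounds delivered in DMSO.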
Take `Nc1ccccc1C(=O)O`: the max activation is -2.88% (inactive). Same read-out and setting: the figure for `O=[N+]([O-])c1ccccc1` is 7.19% (inactive); for `C#CCN(C)[C@H](C)Cc1ccccc1` it is -1.33% (inactive); for `Clc1ccccc1Cl` it is -2.27% (inactive). Still for that read-out and setting: then `CC1OC(C)OC(C)O1` (centres undefined), with -1.58% (inactive) and 0.0541% (inactive). Same read-out and setting: the figure for `CCOC(=O)c1ccccc1C(=O)OCC` is -0.77% (inactive). As to `O=C(NC(=O)c1c(F)cccc1F)Nc1cc(Cl)c(OC(F)(F)C(F)C(F)(F)F)cc1Cl` (centres undefined), the max activation was -1.37% (inactive). Same read-out and setting: the figure for `C[C@]12CC[C@H]3[C@@H](CC[C@@]45O[C@@H]4C(O)=C(C#N)C[C@]35C)[C@@H]1CC[C@@H]2O` is -0.29% (inactive); for `CC(C)=C[C@@H]1[C@@H](C(=O)OCc2coc(Cc3ccccc3)c2)C1(C)C` it is 12.4% (inactive).

Regarding `O=c1n(Cl)c(=O)n(Cl)c(=O)n1Cl`, the max activation was 0.0046% (inactive). For `O=[N+]([O-])c1ccc([As](=O)(O)O)cc1`, the max activation was -0.802% (inactive). For `CN(C)[C@@H]1C(=O)C(C(N)=O)=C(O)[C@@]2(O)C(=O)C3=C(O)c4c(O)cccc4[C@@](C)(O)[C@H]3C[C@@H]12`, the max activation was -1.09% (inactive).

Consider `OC(O)C(Cl)(Cl)Cl`, for which the max activation is -1.41% (inactive).

Regarding `Clc1ccc(Cl)cc1`, the max activation was -1.7% (inactive).

The target of the next test is Nuclear receptor subfamily 1 group I member 2 (Homo sapiens) (UniProt O75469). As to the kind of experiment: CYP3A4 induction through human pregnane X receptor (PXR) by small molecules, qHTS assay (AID 1346984). Further: nearly all actives have a fitted effect of over 40% in size. As to conditions: DPX-2 HepG2 PXR, CYP3A4-luciferin luminescence, 24 h; series mostly up to 46.1 µM. The gist of the method:
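Quantitative HTS in DPX-2 cells, i.e. HepG2 transfected with PXR response element and CYP3A4-promoter luciferase. Compounds in DMSO incubated 24hr at 37C; then P450-Glo CYP3A4 substrate, 3uM final, 3hr; One-Glo luminescence.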
Turning to `Nc1ccccc1C(=O)O`, the call was inactive. On the same count and under the same terms, the entry for `O=[N+]([O-])c1ccccc1` is “inactive”; for `C#CCN(C)[C@H](C)Cc1ccccc1` it is “inactive”; for `Clc1ccccc1Cl` it is “inactive”.

For the compound `CC1OC(C)OC(C)O1` (centres undefined), the call was inactive. The same measure, in the same setting: the entry for `CCOC(=O)c1ccccc1C(=O)OCC` is “inactive”.

In the case of `O=C(NC(=O)c1c(F)cccc1F)Nc1cc(Cl)c(OC(F)(F)C(F)C(F)(F)F)cc1Cl` (centres undefined), the compound was classed as inactive. Consider `C[C@]12CC[C@H]3[C@@H](CC[C@@]45O[C@@H]4C(O)=C(C#N)C[C@]35C)[C@@H]1CC[C@@H]2O`, for which the call was inactive.

As for `CC(C)=C[C@@H]1[C@@H](C(=O)OCc2coc(Cc3ccccc3)c2)C1(C)C`, the outcome was inactive. The same measure, in the same setting: the entry for `O=C(O)c1ccccn1` is “inactive”; for `O=c1n(Cl)c(=O)n(Cl)c(=O)n1Cl` it is “inactive”. Still for that read-out and setting: then `O=[N+]([O-])c1ccc([As](=O)(O)O)cc1`, with “inactive”; and `CN(C)[C@@H]1C(=O)C(C(N)=O)=C(O)[C@@]2(O)C(=O)C3=C(O)c4c(O)cccc4[C@@](C)(O)[C@H]3C[C@@H]12`, with “inactive”.

Regarding `OC(O)C(Cl)(Cl)Cl`, the result was inactive. With `Clc1ccc(Cl)cc1`, the result was inactive.

(Values after PubChem BioAssay (Tox21).)
